Records with an inconclusive call do not appear. The source made the active and inactive calls. Calls come from the whole dose curve; as a rule, active = well fitted inhibition curve with a large enough effect; inconclusive = small, poorly fitted or top-dose-only effect; inactive = flat fitted curve, though single readings scatter.
Columns and labels:
Assay in all cases: qHTS profiling for inhibitors of Plasmodium falciparum proliferation (AID 504749); note: nearly all actives have a fitted effect of over 60% in size
Conditions in all cases: P. falciparum in erythrocytes, SYBR Green DNA, 72 h; series mostly up to 28.7 µM
DIV30 = test system: DIV30
Outline: (§1)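 Readout was DNA-dye fluorescence from lysed cultures, ex 485/em 535 nm. Parasitized red cells had grown 72 h with compound; data scaled between 0.29 uM artemisinin and DMSO wells and corrected using vehicle-only plates.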

Dd2 = test system: Dd2
Outline: as §1

ECU = test system: ECU
Outline: as §1

FAB9 = test system: FAB9
Outline: as §1

GB4 = test system: GB4
Outline: as §1

HB3 = test system: HB3
Outline: as §1

ICS = test system: ICS
Outline: as §1

JCK = test system: JCK
Outline: as §1

N140 = test system: N140
Outline: as §1

P93_24 = test system: P93_24
Outline: as §1

Measured: Potency

O=C(OCCN1CCCCC1)C(O)(c1ccccc1)c1ccccc1
inactive: all assays above

C[C@H]1CC[C@@H]2[C@@H](C)[C@H]3[C@H](C[C@H]4[C@@H]5CC=C6CC(O[C@@H]7O[C@H](CO)[C@H](O)[C@H](O[C@@H]8O[C@H](CO)[C@@H](O)[C@H](O)[C@H]8O)[C@H]7O[C@H]7O[C@@H](C)[C@H](O)[C@@H](O)[C@H]7O)CC[C@]6(C)[C@H]5CC[C@]34C)N2C1 (some centres undefined)
inactive: all assays above

CC[N+](C)(CC)CCOC(=O)C(O)(c1ccccc1)c1ccccc1
inactive: all assays above

C[N+]1(C)C2CCC1CC(OC(=O)c1c[nH]c3ccccc13)C2 (centres undefined)
inactive: all assays above

COc1ccc(OC)c(C(O)C(C)N)c1 (centres undefined)
inactive: all assays above

C=CCN1CCC23c4c5ccc(O)c4O[C@H]2C(=O)CC[C@@]3(O)C1C5 (some centres undefined)
inactive: all assays above

CC(N)Cc1ccc(O)cc1 (centres undefined)
inactive: all assays above

O=C1C2CC=CCC2C(=O)N1SC(Cl)(Cl)Cl (centres undefined)
inactive: all assays above

Clc1ccc(C2(Cn3cncn3)OCCO2)c(Cl)c1
inactive: all assays above

CNC(=O)OCC[N+](C)(C)C
inactive: all assays above

Cn1sc(Cl)cc1=O
inactive: all assays above

CC(=O)OC1CN2CCC1CC2 (centres undefined)
inactive: all assays above

C=CCN(C1=NCCN1)c1c(Cl)cccc1Cl
inactive: all assays above

S=C=S
inactive: all assays above

CCC1(C)CC(=O)NC(=O)C1
inactive: all assays above

ClCC1CO1 (centres undefined)
inactive: all assays above

O=P(O)(O)C(Cl)(Cl)P(=O)(O)O
inactive: all assays above

C[N+]1(C)CCCCC1COC(=O)C(O)(c1ccccc1)c1ccccc1 (centres undefined)
not listed: P93_24
inactive: all other assays above

[N-]=[N+]=CC(=O)OCC(N)C(=O)O (centres undefined)
inactive: all assays above

O=[N+]([O-])c1cc(I)c(O)c(I)c1
inactive: all assays above

CCC1(c2ccccc2)C(=O)NC(=O)NC1=O
inactive: all assays above

O=CC=O
inactive: all assays above

O=C1CCCCC1CN1CCCCC1 (centres undefined)
inactive: all assays above

Reference: PubChem BioAssay (NCATS)
